# Data: the supplement of paper PMC5662767
# Counter-ions that a name gives are not always drawn.
# Tested on: Drosophila S2 cl14 SmoIP sensor cells
# Assay: normalized SmoIP GFP fluorescence (untreated unstimulated = 0%, untreated Hh-stimulated = 100%); higher = more Smo activation sensor fluorescence
# Conditions: compound concentration: 2 uM, 24 h
# [1] = stimulation: Hh conditioned medium (+Hh)
# [2] = stimulation: mock conditioned medium (-Hh)
# 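Also: flow cytometry read-out as median GFP intensity of gated cells, compounds added 30 min before Hh-conditioned or mock medium, mock-treated cells serving as unstimulated baseline.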
Structure (SMILES),normalized SmoIP GFP fluorescence [1] [%],normalized SmoIP GFP fluorescence [2] [%]
CN(C)CC[C@H](CSc1ccccc1)Nc1ccc(S(=O)(=O)NC(=O)c2ccc(N3CCN(Cc4ccccc4-c4ccc(Cl)cc4)CC3)cc2)cc1[N+](=O)[O-],109,2.97
O=C1CCc2cc(OCCCCc3nnnn3C3CCCCC3)ccc2N1 [Cilostazol],116,2.11
O=C(COc1cccc2c(=O)[nH]ccc12)c1ccccc1,139,0.334
COc1cccc2cc(-c3nc([C@H]4CC[C@H](C(=O)O)CC4)n4ncnc(N)c34)[nH]c12,54.2,-5.17
C[C@@]1(C(=O)Nc2ccc(F)nc2)CCCN1c1nc(Nc2cc(C3CC3)n[nH]2)c2cccn2n1,230,60.9
CNC(CC(=O)O)C(=O)O (stereo not drawn) [nmda-n-methyl-d-aspartic-acid],101,-3.16
Oc1cccc(-c2nc(N3CCOCC3)c3oc4ncccc4c3n2)c1,85.1,4.26
c1ccc(-c2[nH]ncc2-c2ccnc3ccccc23)nc1,101,0.247
CN1C(C(=O)Nc2ccccn2)=C(O)c2sc(Cl)cc2S1(=O)=O [lornoxicam-xefo],129,-4.89
C[C@H](Cn1cnc2c(N)ncnc21)OCP(=O)(O)O [Tenofovir],104,-4.47
OC[C@@H](O)CN1CCN(c2ccccc2)CC1 [levodropropizine],94.5,-2.93
"Clc1ccc(Nc2nnc(Cc3ccncc3)c3ccccc23)cc1 [Vatalanib,Dihydrochloride-Salt]",125,-9.22
COc1ccc2c(c1)C(=O)N(CCc1ccc(S(=O)(=O)NC(=O)NC3CCCCC3)cc1)C(=O)C2(C)C [gliquidone],105,-4.01
CN(C)C(=O)Nc1cccc(-c2ccc(N(C)C)cc2)c1 [atglistatin],130,18.1
CCCCNc1ccc(C(=O)OCCN(C)C)cc1 [tetracaine-hydrochloride-pontocaine],117,-6.34
O=C(O)/C=C/c1ccc(Cn2ccnc2)cc1 [Ozagrel],116,-2.46
O=C(O)CCCCC(CCSCc1ccccc1)SCc1ccccc1 (stereo not drawn),112,-1.63
COc1ccc2cccc(CCNC(C)=O)c2c1 [Agomelatine],102,5.66
O=c1oc2cc(O)ccc2s1 [tioxolone],169,-1.83
Cc1cc(CN2CCN(c3c(Br)cnc4nc(-c5ccc(N6CCN(C)CC6)cc5)[nH]c34)CC2)no1,123,20.5
COCCOc1ccc2c(c1)ncn2-c1ccc2cccc(N3CCC(N)CC3)c2n1,264,80
O=C(O)c1ccc(Nc2ncc3c(n2)-c2ccc(Cl)cc2C(c2c(F)cccc2F)=NC3)cc1,271,46.7
O=C(c1ccc(Nc2nccc(-c3cc4ccccc4s3)n2)cc1)N1CCC(N2CCCC2)CC1,106,1.1

Structure (SMILES),normalized SmoIP GFP fluorescence [1] [%],normalized SmoIP GFP fluorescence [2] [%]
CO[C@H]1C[C@@H]2CC[C@@H](C)[C@@](O)(O2)C(=O)C(=O)N2CCCC[C@H]2C(=O)O[C@H]([C@H](C)C[C@@H]2CC[C@@H](OP(C)(C)=O)[C@H](OC)C2)CC(=O)[C@H](C)/C=C(\C)[C@@H](O)[C@@H](OC)C(=O)[C@H](C)C[C@H](C)/C=C/C=C/C=C/1C [Deforolimus],23.8,-8.56
CCOc1ccc(Cc2cc([C@@H]3O[C@H](CO)[C@@H](O)[C@H](O)[C@H]3O)ccc2Cl)cc1 [Dapagliflozin],75.9,1.57
O=C(C[S+]([O-])Cc1ccco1)NC/C=C\COc1cc(CN2CCCCC2)ccn1 (stereo not drawn) [lafutidine],113,-9.85
CCCCCCCCCCCC1=C(O)C(=O)C=C(O)C1=O [embelin],108,-2.08
CN1CCC(=C2c3ccccc3CCc3cccnc32)CC1 [azatadine-dimaleate],114,4.79
CNCc1cc(-c2ccccc2F)n(S(=O)(=O)c2cccnc2)c1,126,-15.1
CC(C)(C)OC(=O)N[C@H]1CCCCC/C=C\[C@@H]2C[C@@]2(C(=O)NS(=O)(=O)C2CC2)NC(=O)[C@@H]2C[C@@H](OC(=O)N3Cc4cccc(F)c4C3)CN2C1=O [Danoprevir],111,13
COc1ccc2c(Oc3ccc(NC(=O)c4c(C)n(CC(C)(C)O)n(-c5ccccc5)c4=O)nc3)ccnc2c1,158,-1.11
Cc1cnc(Nc2ccc(OCCN3CCCC3)cc2)nc1Nc1cccc(S(=O)(=O)NC(C)(C)C)c1,173,8.54
CO[C@H]1C[C@@H]2CC[C@@H](C)[C@@](O)(O2)C(=O)C(=O)N2CCCC[C@H]2C(=O)O[C@H]([C@H](C)C[C@@H]2CC[C@@H](OC(=O)C(C)(CO)CO)[C@H](OC)C2)CC(=O)[C@H](C)/C=C(\C)[C@@H](O)[C@@H](OC)C(=O)[C@H](C)C[C@H](C)/C=C/C=C/C=C/1C [Temsirolimus],56.5,-1.56
O=C(/C=C/c1ccc(O)c(O)c1)OCCc1ccccc1 [caffeic-acid-phenethyl-ester],114,71.8
COc1ccc(C2=N[C@@H](c3ccc(Cl)cc3)[C@@H](c3ccc(Cl)cc3)N2C(=O)N2CCNC(=O)C2)c(OC(C)C)c1 [Nutlin-3],90.4,2.11
CCC(C)(Oc1ccc(C2(c3ccc(OC(C)(CC)C(=O)O)cc3)CCCCC2)cc1)C(=O)O (stereo not drawn) [clinofibrate],131,-14.5
CC(C)OC(=O)C1=CN(C(=O)c2ccc(F)c(F)c2)CC(C)(C)c2c1[nH]c1ccccc21,117,12.5
Cc1ccc(Nc2nccc(N(C)c3ccc4c(C)n(C)nc4c3)n2)cc1S(N)(=O)=O [pazopanib],107,1.95
CN(C)Cc1ccc(-c2nc3cccc4c3n2CCNC4=O)cc1,120,-14.3
C=CC(=O)Nc1cccc(Oc2nc(Nc3ccc(N4CCN(C)CC4)cc3OC)ncc2Cl)c1,96.5,19.1
O=C(Nc1cccc(Cl)c1)c1ccccn1,105,-2.93
Cc1nnc(C(C)C)n1C1C[C@H]2CC[C@@H](C1)N2CC[C@H](NC(=O)C1CCC(F)(F)CC1)c1ccccc1 (stereo in doubt) [Maraviroc],122,-13.4
CN1CCN2c3ccccc3Cc3ccccc3C2C1 (stereo not drawn) [Mianserin-hydrochloride],115,4.04
CCCCCCCCc1ccc(CCC(N)(CO)CO)cc1,107,-0.0369
CCC1=C(C)CN(C(=O)NCCc2ccc(S(=O)(=O)NC(=O)N[C@H]3CC[C@H](C)CC3)cc2)C1=O [Glimepiride],94.8,3.18
Cc1c(CN2CCN(C(=O)[C@H](C)O)CC2)sc2c(N3CCOCC3)nc(-c3cnc(N)nc3)nc12,69.8,-4.35

Structure (SMILES),normalized SmoIP GFP fluorescence [1] [%],normalized SmoIP GFP fluorescence [2] [%]
CC(C)(C)NC(=O)[C@H]1CC[C@H]2[C@@H]3CC[C@H]4NC(=O)C=C[C@]4(C)[C@H]3CC[C@]12C [Finasteride],77.5,-9.32
CC(=O)Oc1cc2c(s1)CCN(C(C(=O)C1CC1)c1ccccc1F)C2 (stereo not drawn) [Prasugrel],107,-2.42
CC(C)N(CCC(=O)c1ccc2ccccc2c1)Cc1ccccc1,119,-19
CNC(=O)c1ccc(N2C(=S)N(c3cnc(C#N)c(C(F)(F)F)c3)C(=O)C23CCC3)cc1F,105,-0.0369
CNC(=O)c1cc(Oc2ccc(NC(=O)Nc3cc(C(C)(C)C)nn3-c3ccc4ncccc4c3)c(F)c2)ccn1,183,0.605
COc1ccc(Cn2ccc3ccc(C(=O)NO)cc32)cc1,111,-8.59
CCOC(=O)C1=C(C)NC(C)=C(C(=O)OC)C1c1cccc([N+](=O)[O-])c1 (stereo not drawn) [Nitrendipine],117,-12
CNC(=O)[C@H](Cc1ccccc1)NC(=O)[C@H](CC(C)C)[C@H](CSc1cccs1)C(=O)NO,94.8,-2.48
Nc1nc(N)c(N=O)c(OCC2CCCCC2)n1,139,12.5
O=C(COc1ccc(Cl)cc1)NC1CCC(NC(=O)COc2ccc(Cl)cc2)CC1 (stereo not drawn) [isrib-trans-isomer],109,7.06
c1ccc2c(CCNc3ccc(Nc4ccncc4)cc3)c[nH]c2c1,106,10.7
Cn1c(=O)cc(N2CCC[C@@H](N)C2)n(Cc2cc(F)ccc2C#N)c1=O [trelagliptin],104,3.18
CC1=C(C(=O)OC(C)C)C(c2cccc([N+](=O)[O-])c2)C(C(=O)OC2CN(C(c3ccccc3)c3ccccc3)C2)=C(N)N1 (stereo not drawn) [azelnidipine],111,-1.23
CC(/C=C/C(=O)NO)=C\[C@@H](C)C(=O)c1ccc(N(C)C)cc1 [Trichostatin-A],276,77.5
Nc1nc(CC(=O)Nc2ccc(CCNC[C@H](O)c3ccccc3)cc2)cs1 [mirabegron-ym178],108,-5.15
C[C@@H](NCCCc1cccc(C(F)(F)F)c1)c1cccc2ccccc12 [Cinacalcet-hydrochloride],104,5.98
COC(=O)N[C@@H](C)CNc1nccc(-c2cn(C(C)C)nc2-c2cc(Cl)cc(NS(C)(=O)=O)c2F)n1,170,48.8
O=C1c2ccc(Nc3ccc(F)cc3F)cc2CCc2ccc(OC[C@H](O)CO)cc21 [skepinone-l],101,-4.13
COC1CCN(C(=O)c2cc(Cc3n[nH]c(=O)c4ccccc34)ccc2F)CC1,103,-3.5
CCC(=O)NCC[C@@H]1CCc2ccc3c(c21)CCO3 [Ramelteon],95.6,-0.588
COCC[n+]1c2c(n(Cc3cnccn3)c1C)C(=O)c1ccccc1C2=O,101,-12.7
CN(C)Cc1c(C(=O)NCCOc2ccc(C(=O)NO)cc2)oc2ccccc12,211,35.2
O=C1NC(=O)/C(=C/c2ccc3nccc(-c4ccncc4)c3c2)S1,175,2.43
